Shown are actives, neighbours in structure and some others; about 5.2% of the full set was active somewhere.
Yeast superoxide: caloric restriction mimetics inhibiting age-related superoxide in yeast | S. cerevisiae aged cells, superoxide DHE fluorescence; stronger effect = lower value | superoxide response (% of plate mean), % at 10 µM | 330,000 tested, 0.18% active | AID 2690;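 active means superoxide response under a set limit, about three screen SD below normal, cut at about 65% in these data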;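 further: yeast aged for seven days with compound at 30 °C before DHE staining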
ALR inh: inhibitors of human sulfhydryl oxidase ALR; 290,000 tested, 3.8% active; purified ALR, DTT oxidation, H2O2 HRP-luminol luminescence; AID 485317; P55789; inhibition, % (no concentration beside the values);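 active means mean replicate inhibition above about 79%, with every replicate also reaching it, limit read from the data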
PfM18AAP inh: PfM18AAP enzyme inhibition; 290,000 tested, 1.2% active; inhibition, % at 7.35 µM; recombinant PfM18AAP, H-Glu-NHMec fluorogenic cleavage;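 active means inhibition above the campaign mean inhibition over all tested compounds plus 3 SD, cut at about 28% in these data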
CendR NRP1 mod: modulators of CendR peptide binding to human neuropilin-1; O14786; FAM-RPARPAR peptide binding to NRP-1, fluorescence polarization; inhibition, % at 25 µM; 360,000 tested, 0.85% active;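 active means inhibition or corrected inhibition above about 18%, plus a signal ratio from 0.5 to 1.5, limit read from the data, passing the limit was not always enough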
Target sequence (O14786 whole entry, looked up): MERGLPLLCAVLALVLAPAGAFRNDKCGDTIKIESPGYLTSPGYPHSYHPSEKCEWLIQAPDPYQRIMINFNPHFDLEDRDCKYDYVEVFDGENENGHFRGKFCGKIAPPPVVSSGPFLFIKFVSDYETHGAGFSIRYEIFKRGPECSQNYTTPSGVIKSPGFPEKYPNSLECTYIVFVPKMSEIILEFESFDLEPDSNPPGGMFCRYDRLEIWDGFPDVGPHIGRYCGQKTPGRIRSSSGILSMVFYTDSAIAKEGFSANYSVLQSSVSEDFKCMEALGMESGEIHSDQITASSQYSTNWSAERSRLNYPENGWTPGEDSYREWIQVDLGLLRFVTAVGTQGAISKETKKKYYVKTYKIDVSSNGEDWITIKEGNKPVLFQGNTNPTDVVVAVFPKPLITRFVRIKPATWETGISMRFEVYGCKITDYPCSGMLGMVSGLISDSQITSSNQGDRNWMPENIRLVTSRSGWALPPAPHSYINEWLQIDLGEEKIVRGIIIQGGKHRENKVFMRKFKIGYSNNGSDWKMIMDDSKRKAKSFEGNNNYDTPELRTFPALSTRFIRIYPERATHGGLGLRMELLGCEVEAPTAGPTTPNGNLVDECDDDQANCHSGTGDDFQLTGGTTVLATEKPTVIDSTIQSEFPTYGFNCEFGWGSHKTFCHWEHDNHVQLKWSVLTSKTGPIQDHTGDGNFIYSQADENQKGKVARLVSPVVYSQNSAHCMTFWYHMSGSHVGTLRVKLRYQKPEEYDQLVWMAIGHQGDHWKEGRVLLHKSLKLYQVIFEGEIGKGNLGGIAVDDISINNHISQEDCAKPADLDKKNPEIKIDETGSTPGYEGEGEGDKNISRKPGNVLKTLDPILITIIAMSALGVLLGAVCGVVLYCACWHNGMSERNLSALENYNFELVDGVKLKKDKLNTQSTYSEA
APOBEC3A inh: inhibitors of human APOBEC3A DNA deaminase; P31941; inhibition, % at 20 µM; recombinant A3A, FAM/TAMRA ssDNA deamination fluorescence; 330,000 tested, 0.41% active;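 active means at least 40% inhibition at 20 µM here, with at most 30% in a related deaminase screen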
A3G deaminase: inhibitors of human APOBEC3G DNA deaminase. Q9HC16. 330,000 tested, 0.28% active. recombinant A3G, ssDNA deamination FAM/TAMRA fluorescence. inhibition, % at 20 µM. AID 493012;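 active means inhibition of at least 40% at 20 µM, with no more than 30% in the related APOBEC3A deaminase screen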
Numbers stand for hits.

Screening CCOC(=O)c1sc(=S)n(-c2ccc(OC)cc2)c1C returned Yeast superoxide inactive, ALR inh inactive, PfM18AAP inh inactive, CendR NRP1 mod inactive, APOBEC3A inh inactive and A3G deaminase inactive.
For Cc1ccc(S(=O)(=O)NNC(=O)C(=O)NNS(=O)(=O)c2ccc(C)cc2)cc1 the results were Yeast superoxide inactive, ALR inh inactive, PfM18AAP inh inactive, CendR NRP1 mod inactive, APOBEC3A inh inactive and A3G deaminase inactive.
Screening COc1cccc(CNc2ccc3[nH]c(=O)[nH]c3c2)c1OCc1ccccc1F returned Yeast superoxide inactive, ALR inh 99, PfM18AAP inh inactive, CendR NRP1 mod inactive, APOBEC3A inh inactive and A3G deaminase inactive.
For Cn1c(-c2ccco2)n[nH]c1=S the results were Yeast superoxide inactive, ALR inh inactive, PfM18AAP inh inactive, CendR NRP1 mod inactive, APOBEC3A inh inactive and A3G deaminase inactive.
Screening COc1ccc(NC(=S)Nc2cc(C(F)(F)F)ccc2F)cc1 returned Yeast superoxide inactive, PfM18AAP inh inactive, CendR NRP1 mod inactive, APOBEC3A inh inactive and A3G deaminase inactive.
Screening Oc1ccccc1C(=S)N1CCN(C(=S)c2ccccc2O)CC1 returned Yeast superoxide inactive, ALR inh inactive, PfM18AAP inh 29, CendR NRP1 mod inactive, APOBEC3A inh inactive and A3G deaminase inactive.
CC1CCCC(C)N1CCCNC(=O)C1CCCN(c2ncnc3c2nc2n3CCCCC2)C1 (stereo not given) was read as Yeast superoxide inactive, ALR inh inactive, PfM18AAP inh inactive, CendR NRP1 mod inactive, APOBEC3A inh inactive and A3G deaminase inactive.
Screening CSC(=S)NN=C(C)c1cccc(C)n1 returned CendR NRP1 mod 27.
For Cc1nc2ccccc2n1CCC(=O)O the results were Yeast superoxide inactive, ALR inh inactive, PfM18AAP inh inactive, CendR NRP1 mod 33, APOBEC3A inh inactive and A3G deaminase inactive.
CCOC(=O)c1sc(-c2ccccc2)cc1N was read as Yeast superoxide inactive, ALR inh inactive, PfM18AAP inh inactive, CendR NRP1 mod inactive, APOBEC3A inh inactive and A3G deaminase inactive.
`O=C(NCc1ccco1)c1ccccc1-c1nc(-c2ccc(F)cc2)no1` gave Yeast superoxide inactive, ALR inh inactive, PfM18AAP inh inactive, CendR NRP1 mod inactive, APOBEC3A inh inactive and A3G deaminase inactive.
Screening CC(C)n1cc(C(=O)N2CCCC(N3CCN(c4cccc(Cl)c4)CC3)C2)cn1 (stereo not given) returned Yeast superoxide inactive, ALR inh 89, PfM18AAP inh inactive, CendR NRP1 mod inactive, APOBEC3A inh inactive and A3G deaminase inactive.
For COc1ccc(N2CCN(C(=O)CNC(=O)c3cccs3)CC2)cc1 the results were Yeast superoxide inactive, ALR inh 95.1, PfM18AAP inh inactive, CendR NRP1 mod inactive, APOBEC3A inh inactive and A3G deaminase inactive.
For CCN(CC)C(=O)Cn1cc(C(=O)C(=O)N2CCN(C)CC2)c2ccccc21 the results were Yeast superoxide inactive, ALR inh inactive, PfM18AAP inh inactive, CendR NRP1 mod inactive, APOBEC3A inh inactive and A3G deaminase inactive.
C=CCOc1c(Cl)cc(CNc2ccc3[nH]c(=O)[nH]c3c2)cc1OC was read as Yeast superoxide inactive, ALR inh 98, PfM18AAP inh inactive, CendR NRP1 mod inactive, APOBEC3A inh inactive and A3G deaminase inactive.
Screening NC(=O)c1cc(Br)cc(C2CCCCC2)c1O returned Yeast superoxide inactive, ALR inh 92.4, PfM18AAP inh inactive, CendR NRP1 mod inactive, APOBEC3A inh inactive and A3G deaminase inactive.
Screening CC1CCC(NC(=O)c2nn(C)c3c2CS(=O)(=O)c2ccccc2-3)CC1 (stereo not given) returned Yeast superoxide inactive, ALR inh inactive, PfM18AAP inh inactive, CendR NRP1 mod inactive, APOBEC3A inh inactive and A3G deaminase inactive.
For COc1cc(/C=N/n2nnnc2N)ccc1OCc1c(C)no[n+]1[O-] the results were Yeast superoxide inactive, ALR inh inactive, PfM18AAP inh inactive, CendR NRP1 mod inactive, APOBEC3A inh inactive and A3G deaminase inactive.
Screening O=C(CCCC(=O)N(c1ccc2c(c1)OCCO2)C(C(=O)NC1CCCCC1)c1ccc(Cl)cc1)Nc1ccccn1 (stereo not given) returned Yeast superoxide inactive, ALR inh inactive, PfM18AAP inh inactive, CendR NRP1 mod inactive, APOBEC3A inh inactive and A3G deaminase inactive.

Compound activity deposited in PubChem BioAssay by several laboratories.
